Reference: ChEMBL document CHEMBL4513216, “Probing the Open Global Health Chemical Diversity Library for Multistage-Active Starting Points for Next-Generation Antimalarials” (ACS Infect Dis, 2020)
The campaign covered roughly 69,000 compounds. About 8,600 (12%) showed an effect of 50% or more. The full list was thinned out, with strong results kept by preference.

system: Plasmodium berghei; experiment: Screen against P. berghei liver stage (PbLuc), transformed with Luciferase, at 10uM; type: functional, HepG2; details: tested at 10 uM

Compound	INHIBITION [%]
O=C(NCCc1cccs1)NC1CCN(c2ncccn2)CC1	-89
CNC(=O)c1ccc2c(OC)n(C)nc2c1	20.7
COCCN(Cc1sccc1C)C(=O)COc1cccnc1	-32.6
CNC(=O)CN1CCCC12CCN(C(=O)c1ccccc1F)CC2	-35.6
O=C1CNc2ncnc(Nc3cnn(Cc4cccc(F)c4)c3)c2N1	-6.47
COCc1nc(CN2CC(Cc3ccccc3)CC2=O)no1 (centres undefined)	-37.2
CC(C)n1c(=O)[nH]c2cn(-c3ccccc3)c(=O)n21	6.32
COc1ccccc1C(=O)N(C)Cc1nnc2ccccn12	-81.1
Cn1ccnc1SCCNc1cc(N2CCOCC2)ncn1	-7.85
CC1(C)CC(n2cc3nc(N)[nH]cc-3c2=O)CC(C)(C)N1	3.47
CC(C)(C)N1CCN(C(=O)Nc2cc(C(F)(F)F)c[nH]c2=O)CC1	33.3
Cc1cccc(Nc2cc(C3CCCN(CC(N)=O)C3)ccn2)n1 (centres undefined)	81.55
CC1(c2ncc(CN3CCN(c4ccccn4)CC3)cn2)CCCCO1 (centres undefined)	-16.85
O=C(c1ccccn1)N1Cc2ccccc2OC2(CCOCC2)C1	48.4
COCCCNC(=O)c1nnsc1-c1ccccc1	-6.42
O=C(Cc1cccnc1)NCCS(=O)(=O)c1ccccc1F	33.7
Cc1nc(C(=O)NS(=O)(=O)c2cccc(C#N)c2)cs1	61.1
CC(C)CC(NC(=O)c1cccc(F)c1F)C(=O)Nc1cc[nH]n1 (centres undefined)	-36.4
COc1ncccc1NC(=O)c1[nH]nc(C(C)C)c1Br	-41.6
O=C(CCn1cncn1)N1CCCC(CO)(CCCc2ccccc2)C1 (centres undefined)	72.3
COCC1CN(C(=O)Cc2cccs2)Cc2c1cnn2C (centres undefined)	66
c1cncc(COC2COC3(CCN(c4cnccn4)CC3)C2)c1 (centres undefined)	60
Cc1cc(S(C)(=O)=O)c(C)c(S(=O)(=O)N2CCCCCC2)c1	36.4
Cc1cc(C)nc(N2CCC(C(=O)Nc3n[nH]c(CC(C)C)n3)CC2)n1	4.93
Cc1nccn1C1CCCN(C(=O)CCNc2ncccn2)C1 (centres undefined)	5.03
Cc1csc(CN2C[C@@H]3CN(CC4CCOCC4)CCO[C@@H]3C2)n1	47.5
CCn1cnnc1CNC(=O)N1CCOCC1	-4.1

Compound	INHIBITION [%]
O=S(=O)(NCCCn1cncn1)c1ccc2c(c1)CCCC2	50.4
CC(C)Oc1ccc(C(=O)N2CCCSCC2CN(C)C)cc1 (centres undefined)	36.6
Cc1cc(Nc2ccccn2)nc(C2CCCN(CCO)C2)n1 (centres undefined)	17.4
O=C(NC1CCC1)[C@@H]1C[C@@H]2CCN(CCc3ccccc3)C[C@H]2O1	81.2
Cc1cc(C(=O)N(CC2CCCO2)c2ccncc2)c(C)o1 (centres undefined)	26.4
Cc1cc(C)n(CC2CN(Cc3noc(C)n3)CCO2)n1 (centres undefined)	5.7
O=C(C[S+]([O-])Cc1cccc(Cl)c1)NC1CCCC1 (centres undefined)	15.2
Fc1ccccc1Cn1c(C2CCNCC2)cc2cccnc21	52.55
CN(C)[C@@H]1CCN(CC2CC2)[C@H]1Cc1cnn(C)c1	1.94
CN(C)CC1CSCCCN1C(=O)c1cccc(C(F)(F)F)c1 (centres undefined)	4.35
CCCOCCOC(=O)c1ccc2c(c1)[nH]c(=O)n2C	26.6
Cc1ncc(CN2CCOCC2)c2cc(C(=O)c3ccc(Br)cc3)oc12	-21.8
Cc1csc2c(C3CCCN(C(=O)CCn4cncn4)C3)nc(C)n12 (centres undefined)	5.34
Cc1ccc(F)c2c1CCCN2C(=O)c1cn(CC(=O)N(C)C)nn1	29.1
COCC(=O)NCC1Cn2nnc(-c3ccncc3)c2CO1 (centres undefined)	-4.02
CS(=O)(=O)NCc1cc(=O)n2c(n1)CN(Cc1ccco1)CCC2	52.3
O=C(CCCSc1ccc(NC(=O)C2CC2)nn1)NCC1CCCO1 (centres undefined)	34.6
COCCNC(=O)[C@H]1CN(Cc2csc(C)n2)C[C@H]2OCC[C@@H]12	24.9
CC1(C)C(C(=O)NCCC2CN(Cc3c[nH]cn3)CCO2)C1(C)C (centres undefined)	55.5
CC1=Nc2c(c(O)nn2C(C)C)C(c2cnn(C)c2)S1 (centres undefined)	21.7
Cc1nc(C)n(CC2CCCN2CC(=O)NCCc2ccccc2)n1 (centres undefined)	9.54
Cn1cc(-c2ncc3c(c2C(=O)O)CCN(CC2CCOC2)C3)cn1 (centres undefined)	17.7
O=C1Nc2ccccc2CN(CC2CCCC2)C12CCNC2 (centres undefined)	-44.5
O=C(NCC(CO)Cc1cccc(OC(F)(F)F)c1)c1cnccn1 (centres undefined)	30.8
COc1c(CNC2CCCOc3ccc(F)cc32)c(C)nn1C (centres undefined)	-63.5
NC(=O)CSc1ccccc1NCc1nc(Cc2ccccc2)no1	-75.4
COc1cccc(CNc2cc(CO)ccc2Cl)c1	42.6
